Records with an inconclusive call do not appear. Active and inactive are the calls of the source. Calls follow the shape of the dose curve; as a rule, active = well fitted curve in the direction sought with a large enough effect; inconclusive = small, poorly fitted or top-dose-only effect, or another doubt; inactive = no such curve, though single readings can be large; an effect the other way counts as inactive or inconclusive.
Tests used:
[1] = Quantitative High-Throughput drug screen in 47 multiple myeloma cell lines against the NCATS MIPE library collection: Delta47_JCRB cell viability assay (AID 1918925; also: nearly all actives have a fitted effect of over 45% in size)
Method in brief: (§1)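 We plated 500 myeloma cells per well, pinned in MIPE 4.0 compounds, and incubated for 48 hours at 37C. ATP was then quantified with CellTiter-Glo, with DMSO and media-only wells defining 100% and 0%.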

[2] = Quantitative High-Throughput drug screen in 47 multiple myeloma cell lines against the NCATS MIPE library collection: EJM_DSMZ cell viability assay (AID 1918926; also: nearly all actives have a fitted effect of over 30% in size)
Method in brief: as §1

[3] = Quantitative High-Throughput drug screen in 47 multiple myeloma cell lines against the NCATS MIPE library collection: AMO1_DSMZ cell viability assay (AID 1918927; also: nearly all actives have a fitted effect of over 30% in size)
Method in brief: as §1

[4] = Quantitative High-Throughput drug screen in 47 multiple myeloma cell lines against the NCATS MIPE library collection: ARP1_JJKsccF8 cell viability assay (AID 1918928; also: nearly all actives have a fitted effect of over 40% in size)
Method in brief: (§2)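 Cell viability inhibition in this qHTS is measured via ATP content (CellTiter-Glo) after 48 h drug exposure at 37 °C. Wells hold 500 cells; DMSO-treated wells define 100% and medium-only wells 0%.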

[5] = Quantitative High-Throughput drug screen in 47 multiple myeloma cell lines against the NCATS MIPE library collection: ARD_JJKsccE7 cell viability assay (AID 1918929)
Method in brief: as §1

[6] = Quantitative High-Throughput drug screen in 47 multiple myeloma cell lines against the NCATS MIPE library collection: Karpas620_DSMZ cell viability assay (AID 1918959); also: nearly all actives have a fitted effect of over 30% in size
Method in brief: (§3)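 qHTS of the MIPE 4.0 collection: 500 myeloma cells/well, 48 h drug exposure at 37C in 5% CO2, then CellTiter-Glo for 5 min at room temperature before luminescence reading.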

[7] = Quantitative High-Throughput drug screen in 47 multiple myeloma cell lines against the NCATS MIPE library collection: KMM1_JCRB cell viability assay (AID 1918960); also: nearly all actives have a fitted effect of over 30% in size
Method in brief: as §2

[8] = Quantitative High-Throughput drug screen in 47 multiple myeloma cell lines against the NCATS MIPE library collection: Karpas417_ECACC cell viability assay (AID 1918961); conditions: Karpas417 myeloma viability, CellTiter-Glo ATP luminescence, 48 h; viability (% of DMSO): at 45.8 µM (top of the series)
Method in brief: (§4)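 Luminescent ATP measurement with CellTiter-Glo gives viability, scaled between DMSO-only wells (100%) and media-only wells (0%). Cells, 500 per well, faced library compounds for 48 hours at 37C.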

[9] = Quantitative High-Throughput drug screen in 47 multiple myeloma cell lines against the NCATS MIPE library collection: JIM3_ECACC cell viability assay (AID 1918963; also: nearly all actives have a fitted effect of over 35% in size)
Method in brief: as §3

[10] = Quantitative High-Throughput drug screen in 47 multiple myeloma cell lines against the NCATS MIPE library collection: JIM1_ECACC cell viability assay (AID 1918964)
Method in brief: as §1

[11] = Quantitative High-Throughput drug screen in 47 multiple myeloma cell lines against the NCATS MIPE library collection: INA6_PLB cell viability assay (AID 1918965; also: nearly all actives have a fitted effect of over 55% in size)
Method in brief: as §4

[12] = Quantitative High-Throughput drug screen in 47 multiple myeloma cell lines against the NCATS MIPE library collection: JJN3_DSMZ cell viability assay (AID 1918966; also: nearly all actives have a fitted effect of over 50% in size)
Method in brief: as §1

[13] = Quantitative High-Throughput drug screen in 47 multiple myeloma cell lines against the NCATS MIPE library collection: H1112_PLB cell viability assay (AID 1918967; also: nearly all actives have a fitted effect of over 30% in size)
Method in brief: as §1

[14] = Quantitative High-Throughput drug screen in 47 multiple myeloma cell lines against the NCATS MIPE library collection: Karpas25_ECACC cell viability assay (AID 1918968; also: nearly all actives have a fitted effect of over 35% in size)
Method in brief: as §1

[15] = Quantitative High-Throughput drug screen in 47 multiple myeloma cell lines against the NCATS MIPE library collection: KMS12BM_JCRB cell viability assay (AID 1918971); also: nearly all actives have a fitted effect of over 35% in size
Method in brief: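 Steps: seed 500 cells per well; pin-transfer MIPE 4.0 library; incubate 48 h at 37C, 5% CO2, humidified; add CellTiter-Glo, 5 min room temperature; read luminescence.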

[16] = Quantitative High-Throughput drug screen in 47 multiple myeloma cell lines against the NCATS MIPE library collection: KMS12PE_JCRB cell viability assay (AID 1918972); also: nearly all actives have a fitted effect of over 30% in size
Method in brief: as §4

[17] = Quantitative High-Throughput drug screen in 47 multiple myeloma cell lines against the NCATS MIPE library collection: KMS20_JCRB cell viability assay (AID 1918973); also: nearly all actives have a fitted effect of over 45% in size
Method in brief: as §1

[18] = Quantitative High-Throughput drug screen in 47 multiple myeloma cell lines against the NCATS MIPE library collection: KMS21BM_JCRB cell viability assay (AID 1918974); conditions: ATP luminescence, 48 h; viability: at 45.8 µM (top of the series) unless noted
Method in brief: as §1

[19] = Quantitative High-Throughput drug screen in 47 multiple myeloma cell lines against the NCATS MIPE library collection: KHM11_PLB cell viability assay (AID 1918962); also: nearly all actives have a fitted effect of over 35% in size
Method in brief: as §3

[20] = Quantitative High-Throughput drug screen in 47 multiple myeloma cell lines against the NCATS MIPE library collection: KMS27_JCRB cell viability assay (AID 1918970); also: nearly all actives have a fitted effect of over 30% in size
Method in brief: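 Viability inhibition screen, 48 h compound exposure, luminescent ATP read-out.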

Measured: Potency
Potency is read from the fitted curve at half-maximal effect.

Cc1ccc(-c2ncn(-c3ccc(Nc4nccc(-c5cccc(N6CCOCC6)c5)n4)cc3)n2)cn1
active: [1] 105 nM | [2] 187 nM | [3] 132 nM | [4] 166 nM | [5] 105 nM | [6] 209 nM | [7] 105 nM | [8] 29.6 nM | [9] 235 nM | [10] 66.2 nM | [11] 66.2 nM | [12] 235 nM | [13] 105 nM | [14] 83.3 nM | [15] 83.3 nM | [16] 59 nM | [17] 83.3 nM | [18] 29.6 nM

O=C(Nc1cc(C(F)(F)F)cc(C(F)(F)F)c1)c1cc(Cl)ccc1O
active: [1] 1870 nM | [2] 1480 nM | [3] 235 nM | [4] 1050 nM | [5] 209 nM | [6] 833 nM | [7] 132 nM | [8] 590 nM | [19] 1480 nM | [9] 662 nM | [10] 1050 nM | [11] 1660 nM | [12] 1870 nM | [13] 1870 nM | [14] 372 nM | [20] 833 nM | [15] 833 nM | [16] 526 nM | [17] 1320 nM | [18] 526 nM

CN1CCC(CNc2ccc3ncc(-c4cccc(OC(F)(F)F)c4)n3n2)CC1
active: [1] 4690 nM | [2] 26400 nM | [3] 13200 nM | [4] 13200 nM | [5] 11800 nM | [6] 10500 nM | [7] 16600 nM | [8] 10500 nM | [19] 6620 nM | [9] 9350 nM | [10] 8330 nM | [11] 4690 nM | [13] 8330 nM | [14] 7430 nM | [20] 14800 nM | [15] 20900 nM | [16] 7430 nM | [17] 3320 nM | [18] 9350 nM

COC(=O)[C@]12CCC(C)(C)C[C@@H]1[C@@H]1C(=O)C=C3[C@@]4(C)C=C(C#N)C(=O)C(C)(C)[C@@H]4CC[C@@]3(C)[C@]1(C)CC2
active: [1] 235 nM | [2] 418 nM | [3] 469 nM | [4] 469 nM | [5] 662 nM | [6] 526 nM | [7] 662 nM | [8] 526 nM | [9] 166 nM | [10] 418 nM | [12] 526 nM | [13] 418 nM | [14] 209 nM | [20] 526 nM | [15] 526 nM | [16] 662 nM | [17] 296 nM | [18] 74.3 nM

CNC(=O)c1nn(C)c2c1C(C)(C)Cc1cnc(Nc3ccc(N4CCN(C)CC4)cc3)nc1-2
active: [1] 1050 nM | [2] 2640 nM | [3] 1180 nM | [4] 4690 nM | [5] 3320 nM | [6] 4690 nM | [7] 935 nM | [8] 833 nM | [19] 1480 nM | [9] 3720 nM | [10] 743 nM | [11] 743 nM | [12] 4690 nM | [13] 4690 nM | [20] 662 nM | [15] 1660 nM | [17] 2960 nM | [18] 132 nM

C=C1C(=CC=C2CCC[C@]3(C)[C@@H]([C@H](C)C=C[C@H](C)C(C)C)CC[C@@H]23)C[C@@H](O)C[C@@H]1O
active: [1] 8330 nM | [2] 590 nM | [3] 235 nM | [4] 1660 nM | [5] 332 nM | [6] 1480 nM | [7] 469 nM | [8] 118 nM | [19] 9350 nM | [9] 7430 nM | [10] 526 nM | [11] 1480 nM | [12] 833 nM | [13] 2350 nM | [14] 935 nM | [20] 118 nM | [15] 1870 nM | [18] 52.6 nM

O=C(NC1CCNCC1)c1[nH]ncc1NC(=O)c1c(Cl)cccc1Cl
active: [1] 372 nM | [2] 105 nM | [3] 1180 nM | [4] 372 nM | [5] 743 nM | [6] 935 nM | [7] 590 nM | [8] 187 nM | [19] 235 nM | [9] 526 nM | [10] 264 nM | [11] 590 nM | [12] 187 nM | [13] 1050 nM | [14] 372 nM | [20] 526 nM | [15] 235 nM | [17] 469 nM | [18] 118 nM

O=c1[nH]nc(Sc2ncc([N+](=O)[O-])s2)n1-c1ccc2c(c1)OCCO2
active: [1] 2350 nM | [2] 2960 nM | [3] 6620 nM | [4] 2960 nM | [5] 7430 nM | [6] 2640 nM | [7] 5900 nM | [19] 2090 nM | [9] 2640 nM | [10] 5900 nM | [11] 1180 nM | [12] 2090 nM | [13] 2640 nM | [14] 1320 nM | [20] 6620 nM | [15] 4690 nM | [16] 7430 nM | [17] 2090 nM

Reference: PubChem BioAssay (NCATS)
